# According to a collection of fitness landscapes (doi:10.1016/j.celrep.2020.107928):
# In all, about 81,000 sequences were measured (“one-hybrid fitness for binding NBS DNA”: median about -0.1, highest 2% from about 0.36 on). The full list was thinned out, with the highest values kept by preference.
# B1: Caulobacter ParB omega fusion; a variant is named by its letters at X, in order, B8GW30 (parent)
# chain: MESVVVGEPGMSEGRRGLGRGLSALLGEVDAAPAQAPGEQLGGSREAPIEILQRNPDQPRRTFREEDLEDLSNSIREKGVLQPILVRPSPDTAGEYQIVAGERAWRAAQRAGLKTVPIMVRELDDLAVLEIGIIENVQRADLNVLEEALSYKVLMEKFERTQENIAQTIGKSXSHVANXMRLLXLPDEVQSYLVSGELTAXHARAIAAAADPVALAKQIIEGGLSVRETEALARKAPNLSAGKSKGGRPPRVKDTDTQALESDLSSVLGLDVSIDHRGSTGTLTITYATLEQLDDLCNRLTRGI
# Variants of: B1
# Assay: one-hybrid fitness for binding NBS DNA (the Noc-binding site; scaled: cognate 1, non-cognate 0); higher = stronger binding
# Conditions: with NBS DNA site
# Method in brief: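 Selection: bacterial one-hybrid in E. coli USO, HIS3 reporter with the site 19 bp from the promoter, 48 hours at 37°C on M9-minus-histidine plus 0.1 mM IPTG and 5 mM 3-AT. Libraries were Caulobacter ParB with four randomised specificity codons, sequenced on Illumina before and after selection. Fitness is the rescaled log change in variant-to-wild-type read ratio, anchored to the cognate and non-cognate sites.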
row,Variant,one-hybrid fitness for binding NBS DNA
1,GAKC,≤ 0.2
2,KIRV,≤ 0.2
3,QELA,≤ 0.2
4,RQLA,≤ 0.2
5,DCST,≤ 0.2
6,RHSQ,≤ 0.2
7,RIST,0.398
8,RWST,≤ 0.2
9,RHST,0.435
10,RHSF,≤ 0.2
11,RPST,≤ 0.2
12,RCST,0.531
13,RFST,0.217
14,RSST,0.426
15,RDST,≤ 0.2
16,RISP,≤ 0.2
17,RISH,≤ 0.2
18,KFSS,≤ 0.2
19,KFVF,≤ 0.2
20,LRQC,≤ 0.2
21,DWDT,≤ 0.2
22,RAIT,0.22
23,RAST,0.405
24,RASG,≤ 0.2
25,WCGS,≤ 0.2
26,WSGA,≤ 0.2

row,Variant,one-hybrid fitness for binding NBS DNA
1,LRTY,≤ 0.2
2,RSIS,0.203
3,RLRH,0.322
4,RLRS,0.541
5,RSPS,≤ 0.2
6,RSYS,0.409
7,RPRS,≤ 0.2
8,RCRS,0.661
9,RCRD,≤ 0.2
10,RCIS,0.281
11,RCYS,0.521
12,RCDS,≤ 0.2
13,RLYS,0.34
14,PGSA,≤ 0.2
15,INQF,≤ 0.2
16,RCMW,≤ 0.2
17,QPWY,≤ 0.2
18,PDHS,≤ 0.2
19,CDSD,≤ 0.2
20,TLGI,≤ 0.2
21,NQER,≤ 0.2
22,HRCR,≤ 0.2
23,DVPR,≤ 0.2
24,LVEQ,≤ 0.2
25,RMYS,0.361
26,RMRN,0.25

row,Variant,one-hybrid fitness for binding NBS DNA
1,RSRD,≤ 0.2
2,RSRN,≤ 0.2
3,RMRS,0.642
4,RFRS,0.446
5,RSRS,0.593
6,RFIS,≤ 0.2
7,RFYS,≤ 0.2
8,GATS,≤ 0.2
9,FYHG,≤ 0.2
10,RQDG,≤ 0.2
11,PLRC,≤ 0.2
12,MYHV,≤ 0.2
13,MNMN,≤ 0.2
14,NSER,≤ 0.2
15,IPMG,≤ 0.2
16,MNVG,≤ 0.2
17,YLLC,≤ 0.2
18,QMAR,0.602
19,QMAP,≤ 0.2
20,QMFR,0.431
21,QMFS,0.251
22,QMAN,≤ 0.2
23,QMFD,≤ 0.2
24,KGLV,≤ 0.2
25,WVEH,≤ 0.2
26,QVVS,≤ 0.2

row,Variant,one-hybrid fitness for binding NBS DNA
1,VVYG,≤ 0.2
2,QRRL,0.364
3,QRDN,≤ 0.2
4,QRDH,0.381
5,QCNN,0.208
6,NRRH,≤ 0.2
7,QRDD,≤ 0.2
8,QRNN,0.459
9,QCNC,≤ 0.2
10,QRNC,0.44
11,QRDC,0.227
12,QRDP,≤ 0.2
13,QRRH,0.779
14,WYLT,≤ 0.2
15,RDFR,≤ 0.2
16,EMRY,≤ 0.2
17,KWVR,≤ 0.2
18,YLCS,≤ 0.2
19,TWCL,≤ 0.2
20,SYCN,≤ 0.2
21,IVKG,≤ 0.2
22,CWPS,≤ 0.2
23,QREH,0.258
